Measurements from PubChem BioAssay AID588852 (The Scripps Research Institute Molecular Screening Center, 2011).
Screen size: about 360,000 compounds; about 4,600 (1.3%) were called active.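 The calls were made as follows: active = percent inhibition above its own plate's cutoff, namely the mean of that plate's compound wells plus 3 SD; inactive = the rest.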 The sample as a whole holds a higher share of actives than the screen did.

The compounds below were run against Muscarinic acetylcholine receptor M1 (Homo sapiens) (UniProt P11229) (assay: CHRM1 blockers of acetylcholine calcium response – CHO-K1 cells, Fluo-8 calcium fluorescence, 1536-well, primary screen (AID 588852;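 also: peak over basal fluorescence ratio during 140 s after agonist addition; 0% = ACh EC80 plus DMSO and 100% = DMSO alone without agonist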)). Conditions: CHO-K1 hM1, Fluo-8 calcium fluorescence, ACh EC80 antagonist; at 3 µM; hits give high values.
Sequence of Muscarinic acetylcholine receptor M1 (Homo sapiens) (P11229 whole entry, looked up): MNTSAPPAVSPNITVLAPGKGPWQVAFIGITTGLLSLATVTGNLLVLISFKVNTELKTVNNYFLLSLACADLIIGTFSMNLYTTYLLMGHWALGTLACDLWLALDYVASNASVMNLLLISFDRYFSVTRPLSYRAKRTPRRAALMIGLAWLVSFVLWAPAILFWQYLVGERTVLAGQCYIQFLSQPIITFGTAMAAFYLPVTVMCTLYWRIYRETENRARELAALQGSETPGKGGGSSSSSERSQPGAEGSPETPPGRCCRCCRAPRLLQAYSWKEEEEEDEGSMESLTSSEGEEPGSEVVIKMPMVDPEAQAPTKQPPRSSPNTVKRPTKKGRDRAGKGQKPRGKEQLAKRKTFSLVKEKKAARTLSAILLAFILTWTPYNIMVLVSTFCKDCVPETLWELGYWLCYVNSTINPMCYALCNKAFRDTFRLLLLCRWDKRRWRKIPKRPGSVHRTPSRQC
With CCS(=O)(=O)Nc1ccc(C2=NN(S(=O)(=O)c3ccc(F)cc3)C(c3ccco3)C2)cc1 (stereo not drawn) the inhibition was -7.75% (inactive). For COc1ccc(S(=O)(=O)N2CCCCCC2)cc1C(=O)N(C)Cc1cccc(OC)c1OC, the inhibition was -2.19% (inactive). With Cc1nc2ccccc2cc1OCc1ccc(F)cc1 the inhibition was 18% (active). With O=C(Nc1ccc(S(=O)(=O)N2CCCCC2)cc1)C1CC(=O)N(c2ccc(F)cc2)C1 (stereo not drawn) the inhibition was -6.03% (inactive). O=C(CS(=O)(=O)c1ccc(C(F)(F)F)cn1)NNC(=O)c1ccccc1 was tested, and the inhibition was 11.9% (inactive). With C[N+]1(CC(O)COc2ccccc2)CCN(C(=O)c2ccc([N+](=O)[O-])cc2)CC1 (stereo not drawn) the inhibition was -2.65% (inactive). COc1cc(C(=O)NCc2ccc3c(c2)cc(C)n3C)cc(OC)c1OC was tested, and the inhibition was -1.03% (inactive). In the case of CN(Cc1cccnc1)C(=O)c1cc(COc2ccc3ncccc3c2)on1, the inhibition is reported as 50% (active). O=C(O)C1C2C=CC(O2)C1C(=O)NCCc1cccc(Cl)c1 (stereo not drawn) was tested, and the inhibition was -2.69% (inactive). In the case of CC(C)c1ccc(NC(=O)Cn2ncc3ccccc32)cc1, the inhibition is reported as -20.8% (inactive). CC(CN1CCCCC1)c1ccccc1 (stereo not drawn) was tested, and the inhibition was -23.4% (inactive). N#CC1(NC(=O)COC(=O)CSc2ccc(F)cc2)CCCCC1 was tested, and the inhibition was -5.4% (inactive). N#C/C(=C/c1ccc(N2CCOCC2)o1)C(=O)N1CCOCC1 was tested, and the inhibition was -3.41% (inactive). With O=S1(=O)CCN(Cc2ccccc2)CC1 the inhibition was -8.4% (inactive). With CCOC(=O)c1ccn(S(=O)(=O)c2ccc(C)cc2)c1-c1ccccc1 the inhibition was 13.3% (inactive). In the case of CC(=O)Nc1cccc(-c2ccnc3c2CC(C)(C(=O)NCc2ccco2)O3)c1 (stereo not drawn), the inhibition is reported as -8.07% (inactive). In the case of O=C(Nn1cnnc1)c1cc(Cl)ccc1Cl, the inhibition is reported as -9.41% (inactive). CC(=O)Nc1cc(-c2ccccc2N(C)C)cn2c(-c3ccc(F)c(Cl)c3)cnc12 was tested, and the inhibition was -16.4% (inactive). Cc1cc(C)c(C)c(S(=O)(=O)Nc2cccnc2)c1C was tested, and the inhibition was -12.2% (inactive). In the case of Clc1cccc(Cl)c1Cn1nnc(-c2cccs2)n1, the inhibition is reported as -2.1% (inactive). In the case of COc1cc2ccccc2cc1C(=O)Nc1ccncc1, the inhibition is reported as -10.8% (inactive). In the case of C/C=C(\C)C(=O)NCCN1C2=NC[C@H](Cc3ccc(O)cc3)N2C[C@@H]1Cc1ccc(OC)cc1, the inhibition is reported as -3.4% (inactive). In the case of Cc1cc(C)cc(OCC(=O)OCC(=O)NC2CCCC2)c1, the inhibition is reported as 5.15% (inactive). C#CC(CCN1CCCCC1)(OC)c1ccccc1 (stereo not drawn) was tested, and the inhibition was 93.9% (active). O=C(Nc1cc(Br)ccc1F)c1nc[nH]c1C(=O)NCc1ccccc1 was tested, and the inhibition was -2.93% (inactive). For COc1ccc(C2CC(c3cccs3)=NN2C(=O)COC(=O)c2cc3ccccc3cc2O)cc1OC (stereo not drawn), the inhibition was -1.73% (inactive). COCc1c(C(=O)N/N=C(\C)c2ccncc2)nnn1-c1nonc1N was tested, and the inhibition was -10.9% (inactive). For O=C(CNS(=O)(=O)c1ccc2ccccc2c1)Nc1ccc(F)c(F)c1F, the inhibition was -2.2% (inactive). CC(C)C(c1nnnn1C(C)(C)C)N1CCN(Cc2cccnc2)CC1 (stereo not drawn) was tested, and the inhibition was -13.5% (inactive). In the case of Cc1ccccc1OCC(=O)Nc1ccc(N2CCN(C(=O)C(C)C)CC2)c(Cl)c1, the inhibition is reported as 34.5% (active). For CC1CN(C(=O)c2ccc3c(c2)OCO3)OC(c2ccccc2)O1 (stereo not drawn), the inhibition was 1.63% (inactive). With Cc1cc(NC(=O)COC(=O)c2ccc(F)c(S(=O)(=O)N3CCOCC3)c2)no1 the inhibition was -35% (inactive). In the case of O=C(Nc1ccccc1Cl)/C(Cl)=C(\Cl)S(=O)c1ccccc1 (stereo not drawn), the inhibition is reported as -6.91% (inactive). CC(=O)Nc1ccc(CN2CCC(Oc3ccc(C(=O)N4CCCC4)cc3)CC2)cc1 was tested, and the inhibition was 53.8% (active). For CC(C)OCCCNc1ncnc2c1[nH]c1ccc(F)cc12, the inhibition was 49.6% (active). For CC(C)(C)OC(=O)N1CCN(C(=O)c2[nH]c(C(F)(F)F)nc2-c2ccccc2)CC1, the inhibition was -33.3% (inactive). In the case of CCOc1ccccc1CN1CCN(C2CCC2)CC1CCO (stereo not drawn), the inhibition is reported as -17.7% (inactive). For COc1ccc(/C=C2\SC(=S)N(CCC(=O)N3CCOCC3)C2=O)cc1OC, the inhibition was -11% (inactive). COc1ccc(-c2cnc3c(c2)C(=O)N([C@H](C)CO)C[C@@H](C)[C@H](CN(C)Cc2ccccc2)O3)cc1 was tested, and the inhibition was 79.4% (active). For O=[N+]([O-])c1ccc(CN2CC(N3CCC(c4ccccc4)CC3)CS2(=O)=O)cc1 (stereo not drawn), the inhibition was 7.07% (inactive). In the case of COc1cccc(NC(=O)CN(C)C(=O)CSCc2nc3scc(-c4cccs4)c3c(=O)[nH]2)c1, the inhibition is reported as -1.71% (inactive). With CCOc1ccc(NC(=O)CN(C)C(=O)c2cccc(S(=O)(=O)N3CCCC3)c2)cc1OCC the inhibition was 7.19% (inactive). With CCCOc1ccc(F)cc1-c1cc(C(=O)NCc2ccc(F)cc2)[nH]n1 the inhibition was 1.58% (inactive). CC1(C)Cc2c(sc3nc4n(c(=N)c23)CCCCC4)CO1 was tested, and the inhibition was 53.3% (active). With CCCCC[C@@H]1C=C(C(=O)OCC)[C@H](c2ccccc2)N1S(=O)(=O)c1ccc(C)cc1 the inhibition was 7.33% (inactive). With CC(C)c1cccc(C(C)C)c1Nc1cn[nH]c1 the inhibition was -0.55% (inactive). With O=C(NCc1ccccc1CN1CCCC1)C1CCN(S(=O)(=O)c2ccc(Cl)cc2)CC1 the inhibition was 35.7% (active). With COc1ccc(NC(=O)C2(C)Cc3c(-c4cccc(NC(C)=O)c4)ccnc3O2)cc1 (stereo not drawn) the inhibition was -7.09% (inactive). O=C(CCS(=O)(=O)c1ccccc1Cl)Nc1ccc(S(=O)(=O)Nc2ncccn2)cc1 was tested, and the inhibition was -5.9% (inactive). With CC1CCCC(C)N1C(=O)COC(=O)COc1ccccc1C#N (stereo not drawn) the inhibition was -15.1% (inactive). For O=C(Cc1ccccc1)Nc1c(Cl)ccc2nsnc12, the inhibition was -7.81% (inactive). O=C(CN1CCCCCC1)Nc1ccc(S(=O)(=O)N2CCCCC2)cc1 was tested, and the inhibition was 33.1% (active). With C=C(C)c1cccc(C(C)(C)NC(=O)NC2CCCC2)c1 the inhibition was -0.33% (inactive). COc1ccccc1-c1cc2nc(NCc3cccc(Cl)c3)ccn2n1 was tested, and the inhibition was -15.4% (inactive). With Cc1ccc([C@@H]2CC(=O)[C@@H]3CN(S(=O)(=O)c4ccc(C)cc4)[C@H](c4ccccc4F)C[C@@H]3N2S(=O)(=O)c2ccc(Cl)cc2)cc1 the inhibition was -10% (inactive). Cc1ccccc1C(OCC(O)CN1CCCCC1CCO)c1ccccc1 (stereo not drawn) was tested, and the inhibition was 28.9% (active). In the case of CCCCOC(=O)c1ccc(N2C(=O)CC(N3CCN(C/C=C/c4ccccc4)CC3)C2=O)cc1 (stereo not drawn), the inhibition is reported as 23.9% (active). For Cc1ccc(CN2CCN(Cc3ccc(OCCO)cc3)CC2CCO)o1 (stereo not drawn), the inhibition was -10.3% (inactive). For CCCC[C@@H]1CN=C(N)N1CCCC, the inhibition was 8.39% (inactive). With CCCC[C@@H]1CN=C(N)N1CCc1cc(C(F)(F)F)cc(C(F)(F)F)c1 the inhibition was 51.9% (active). With COC(=O)c1ccc2nc(-c3ccc(OC)c(OC)c3)c(Cc3ccccc3)n2c1 the inhibition was -24% (inactive). In the case of NC1=NC(=O)C2(COC(c3ccccc3Cl)OC2)S1 (stereo not drawn), the inhibition is reported as -9.62% (inactive). O=C(CSc1nc2ncccc2[nH]1)Nc1ccc2c(c1)OCCO2 was tested, and the inhibition was -2.03% (inactive). With COc1ccc(CN2CCCC(C(=O)c3ccc(Cl)cc3)C2)cc1Cn1cncn1 (stereo not drawn) the inhibition was 75.4% (active). With CCNC(=O)C1(C)CCCN(C(=O)c2c(C)noc2C)C1 (stereo not drawn) the inhibition was -8.22% (inactive). With CC(=O)Nc1ccc(NC(=O)[C@@H](NC(=O)c2cccc(C)c2)C(C)C)cc1 the inhibition was -11.7% (inactive). In the case of CCN1CCC(O)(/C=C/c2ccc(C)cc2)C(C(=O)/C=C/c2ccc(C)cc2)C1 (stereo not drawn), the inhibition is reported as 5.04% (inactive). COC(=O)c1ccc(CN2C(=O)C(Cc3ccccc3)ON=C2c2ncccc2C)o1 (stereo not drawn) was tested, and the inhibition was 0.28% (inactive). With CCOC(=O)C1=CC[C@@H](c2ccncc2)N(S(=O)(=O)c2ccc(C)cc2)C1 the inhibition was 24.6% (inactive). In the case of C[C@@H]1CN([C@@H](C)CO)C(=O)c2cc(Br)cnc2O[C@H]1CN(C)Cc1ccc(-c2ccccc2)cc1, the inhibition is reported as -3.44% (inactive). For O=C1CCc2cc(S(=O)(=O)N3CCC(C(=O)NCc4ccccc4Cl)CC3)ccc2N1, the inhibition was -13.3% (inactive). O=C1C2C3C=CC(C3)C2C(=O)N1c1ncc([N+](=O)[O-])s1 (stereo not drawn) was tested, and the inhibition was -4.85% (inactive). In the case of Nc1nc2cc(Cl)ccc2n1N, the inhibition is reported as -2.44% (inactive). In the case of Cc1ccc2cc3cc(C(=O)N4CCCCCC4)oc3nc2c1, the inhibition is reported as -17.6% (inactive). COc1ccc(NC(=O)c2cccc(Cl)c2)c[n+]1[O-] was tested, and the inhibition was -8.94% (inactive). CCNC(=S)N(CCN(CC)CC)Cc1cc2cc3c(cc2[nH]c1=O)OCCO3 was tested, and the inhibition was -13% (inactive). For CN1CCN(CCCCOc2ccccc2-c2ccccc2)CC1, the inhibition was -6.34% (inactive). With COc1cc(/C=C/C(=O)N2c3ccccc3Sc3ccc(C(F)(F)F)cc32)cc(OC)c1OC the inhibition was -6.22% (inactive). For Cc1cc(NC(=O)c2cc3ccccc3o2)no1, the inhibition was 0.12% (inactive). COC(CCN(C)C)(c1ccccc1)c1ccccc1 was tested, and the inhibition was 60.4% (active). CCc1nc2ccc(C(=O)N3CCN(S(=O)(=O)CC)CC3)cn2c1N(C=O)CCC(C)C was tested, and the inhibition was -13.9% (inactive). With O=C(c1cccs1)N1CCC(c2nc3ccccc3s2)CC1 the inhibition was -0.25% (inactive). With CN(Cc1ccccc1F)c1cc2c(c3c1ccn3C)C1CCC2O1 (stereo not drawn) the inhibition was -40.5% (inactive). For c1ccc(Cc2cc[n+](Cc3ccccc3)cc2)cc1, the inhibition was 37.1% (active). With O=C(CC[C@H]1O[C@@H](n2ccc(=O)[nH]c2=O)[C@H](O)[C@@H]1O)N[C@H](Cc1ccccc1)C(=O)NCCCN1CCCC1=O the inhibition was -9.33% (inactive). For Cn1cc(CN2CCCCC2c2ccccn2)c(-c2ccc3c(c2)OCCO3)n1 (stereo not drawn), the inhibition was -3.05% (inactive). For CC(C)OCC(O)CN1CCN(C(c2ccccc2)c2ccccc2)CC1 (stereo not drawn), the inhibition was 24.4% (inactive). In the case of CCn1c(CNC(=O)c2cc(OC)c(OC)c(OC)c2)cc2cc(C)ccc21, the inhibition is reported as 47.9% (active). With CC(=O)N1CCN(Cc2cc(=O)oc3cc(C)ccc23)CC1 the inhibition was -6.95% (inactive). In the case of CSc1ccc(CNC(=O)C2(C)CCCN2C)cc1 (stereo not drawn), the inhibition is reported as -11.7% (inactive). With O=C(NN1C(=O)C2C3C=CC(O3)C2C1=O)c1ccccc1 (stereo not drawn) the inhibition was -6.53% (inactive). For COc1ccccc1NC(=S)N1CCN(c2ccc(F)cc2)CC1, the inhibition was -20.2% (inactive). Cc1cccc(NS(=O)(=O)c2ccc([N+](=O)[O-])cc2)n1 was tested, and the inhibition was -16.4% (inactive).
